# Data taken from PubChem BioAssay (Tox21).
# Results filed as inconclusive are left out. Unmarked numbers belong to inactive results. Calls come from the whole dose curve.
# Test: qHTS assay to identify small molecule agonists of the endoplasmic reticulum stress response signaling pathway - cell viability counter screen (AID 1159517); note: nearly all actives have a fitted effect of over 50% in size
# Conditions: ESRE-bla HeLa viability, CellTiter-Glo luminescence, 5 h; series mostly up to 61 µM; activity change, negative = cytotoxicity: at the top concentration
# Text: U.S. Tox21 Program National Center for Advancing Translational Sciences [NCATS] NIH Chemical Genomics Center [NCGC] U.S. Environmental Protection Agency [EPA] National Institutes of Environmental Health Sciences [NIEHS] National Toxicology Program [NTP] U.S. Food and Drug Administration [FDA] Tox21 Assay Overview: Endoplasmic Reticulum (ER) plays an important role in cellular signaling, protein folding/maturation, stress response, lipid biosynthesis, calcium storage and release etc. Under stress conditions, proteins in ER misfold or unfold, and leading to the expression of ER stress responsive genes. ER stress has been associated with a variety of pathophysiological conditions such as cancer, inflammation, neurodegenerative diseases, diabetes, ischemic heart disease etc. To identify the compounds that induce ER stress response, an ER stress reporter cell line, CellSensor ESRE-bla HeLa (Life Technologies, Carlsbad, CA) containing a beta-lactamase reporter gene under control of the Endoplasmic reticulum Stress Response Element (ESRE) was used to screen Tox21 10K compound library. The cytotoxicity of the Tox21 compound library against the ESRE-bla HeLa cell line was tested in parallel by measuring cell viability using the CellTiter-Glo assay in the same wells.
# Tox21 Assay Protocol Summary: ESRE-bla HeLa cells were dispensed at 1,500 cells/6 uL of assay medium per well into black wall/clear-bottom 1536-well plates using a Multidrop Combi (ThermoFisher Scientific, Waltham, MA) dispenser. After the assay plates were incubated at 37 C and 5% CO2 for an overnight, 23 nL of compounds dissolved in DMSO, positive controls or DMSO only was transferred to the assay plate by a Pintool station (Kalypsys, San Diego, CA). The assay plates were incubated at 37 C and 5% CO2 for 5 hr. One uL of LiveBLAzer B/G FRET substrate (Life Technologies) was added using a FRD (Flying Reagent Dispenser, Aurora Discovery, San Diego, CA) and the plates were incubated at room temperature for 2 hr. Fluorescence intensity (405 nm excitation, 460 nm and 530 nm emissions) was measured using an Envision plate reader (PerkinElmer, Shelton, CT). For cytotoxicity, 4 ul/well of CellTiter-Glo reagent was added into the assay plates using an FRD. After 30 min incubation at room temperature, the luminescence intensity was measured using a ViewLux plate reader (PerkinElmer).
# % is set by controls: 0 for no effect and ±100 for the full control effect.
row,SMILES,"activity change, negative = cytotoxicity"
1,COCC(=O)N(c1c(C)cccc1C)N1CCOC1=O,11.2%
2,Cc1ncc(CNC(=O)N(CCCl)N=O)c(N)n1,-2.61%
3,O=C(N[C@H]1CN2CCC1CC2)c1cc2ccoc2cn1,-10.7%
4,NC(=S)C(N)=S,16.2%
5,N#Cc1ccncc1,-3.23% [at 78.8 µM]
6,C=CCC1=C(C)[C@@H](OC(=O)[C@@H]2[C@@H](C=C(C)C)C2(C)C)CC1=O,-24.3%
7,N#CC(Cl)(Cl)Cl,1.4%
8,O=C(Oc1ccc(Br)cc1)N1CCN2CCC1CC2,-12.8%
9,COC(=O)C(C)Oc1ccc(Oc2ccc(Cl)cc2Cl)cc1 (stereo not given),-7.85%
10,CCOP(=S)(OCC)Oc1nc(Cl)n(C(C)C)n1,2.77%
11,Nc1c(Br)cc([N+](=O)[O-])cc1[N+](=O)[O-],-1.14% [at 78.8 µM]
12,CCNc1nc(NC(C)C)nc(OC)n1,10.9%
13,C[C@@H]1CN(C2CCC(C#N)(c3ccc(F)cc3)CC2)CC[C@]1(C(=O)O)c1ccccc1 (stereo not given in full),-0.909%
14,CC(=O)[C@H]1CC[C@H]2[C@@H]3CC[C@H]4C[C@H](O)CC[C@]4(C)[C@H]3C(=O)C[C@]12C,-5.98%
15,CNNC,2.37% [at 78.8 µM]
16,CC1=C(C(=O)Nc2ccccc2)S(=O)(=O)CCO1,9.91%
17,CC(N)=S,16.2%
18,Cc1nnc2n1-c1sc(CCC(=O)N3CCOCC3)cc1C(c1ccccc1Cl)=NC2,-29.5%
19,CNC(=O)N(C)c1nc2ccccc2s1,5.24%
20,CC1=NNC(=O)N(/N=C/c2cccnc2)C1,1.41%

row,SMILES,"activity change, negative = cytotoxicity"
1,CC1COC2(c3ccccc3Cl)c3cc(Cl)ccc3NC(=O)CN12 (stereo not given),17.6%
2,Nc1cnn(-c2ccccc2)c(=O)c1Cl,6.42%
3,CC(C)(C)C(=O)C(Oc1ccc(Cl)cc1)n1cncn1 (stereo not given),12.1%
4,CC(=O)CCc1ccc2c(c1)OCO2,-2.01%
5,CC(C(=O)c1ccccc1)N(C)C (stereo not given),5.2%
6,O=C(CCN1CC1)OCC(CO)(COC(=O)CCN1CC1)COC(=O)CCN1CC1,11%
7,COc1ncc(F)c2nc(S(=O)(=O)Nc3c(F)cccc3F)nn12,-0.506%
8,COP(=S)(OC)Oc1ccc(S(N)(=O)=O)cc1,8.27%
9,C1CCC(C2CCCCC2)CC1,3.53%
10,CNC(=O)Oc1c(C(C)(C)C)cc(C)cc1C(C)(C)C,1.52%
11,Fc1cc(Br)ccc1CBr,-8.82%
12,OCCBr,12.9%
13,Nc1cc(Cl)ccc1O,-20.2%
14,CCCCOP(=O)(O)OCCCC,-11.7%
15,CC(Oc1ccc(Oc2ncc(C(F)(F)F)cc2Cl)cc1)C(=O)O (stereo not given),-8.53%
16,C[C@]12CC[C@H]3[C@@H](CCC4=CC(=O)CC[C@@]43C)[C@@H]1CC[C@@H]2C(=O)O,-17.7%
17,COc1cc2c(cc1OC)[C@@]13CCN4CC5=CCO[C@H]6CC(=O)N2[C@H]1[C@H]6[C@H]5C[C@H]43,6.12%
18,O=C1CN2CCOC2(c2ccccc2Cl)c2cc(Cl)ccc2N1 (stereo not given),-7.2%
19,CC(C)CP(=S)(S)CC(C)C,0.248%
20,COC(=O)C1=CCCN(C)C1,6.95%
